{"source": "PubChem BioAssay AID588342", "about": "(National Center for Advancing Translational Sciences (NCATS), 2011)", "note": "The whole screen tested about 360,000 compounds, of which about 25,000 (6.9%) were called active. Another 9% or so got no clear call; they are omitted. Shown is part of a subset that was picked to be rich in actives. Values without a mark were called inactive. Calls follow the shape of the dose curve; as a rule, active = well fitted inhibition curve with a large enough effect; inconclusive = small, poorly fitted or top-dose-only effect; inactive = flat fitted curve, though single readings scatter. Potency is read from the fitted curve at half-maximal effect."}
{"molecular_target": "Luciferin 4-monooxygenase (Photinus pyralis) (UniProt P08659)", "sequence (P08659 whole entry, looked up)": "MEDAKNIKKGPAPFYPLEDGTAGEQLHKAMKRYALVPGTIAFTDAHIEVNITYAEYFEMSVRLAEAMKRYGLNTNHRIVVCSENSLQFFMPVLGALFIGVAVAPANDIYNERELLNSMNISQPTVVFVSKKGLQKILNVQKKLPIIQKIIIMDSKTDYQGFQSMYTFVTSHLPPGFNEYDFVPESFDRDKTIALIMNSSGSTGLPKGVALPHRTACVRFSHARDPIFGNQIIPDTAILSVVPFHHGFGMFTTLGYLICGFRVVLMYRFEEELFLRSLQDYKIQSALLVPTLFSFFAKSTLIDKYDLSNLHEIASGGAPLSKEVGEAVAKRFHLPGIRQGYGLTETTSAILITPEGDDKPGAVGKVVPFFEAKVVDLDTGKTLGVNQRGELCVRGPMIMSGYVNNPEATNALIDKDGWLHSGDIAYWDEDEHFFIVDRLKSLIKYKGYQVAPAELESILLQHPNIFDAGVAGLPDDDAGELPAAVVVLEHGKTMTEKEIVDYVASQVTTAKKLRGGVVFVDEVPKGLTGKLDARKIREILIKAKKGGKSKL", "assay": "qHTS profiling assay for firefly luciferase inhibitor/activator using purifed enzyme and Km concentrations of substrates (counterscreen for miR-21 project); also: nearly all actives have a fitted effect of over 55% in size;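 as to activity change, negative = inhibition: plate controls were vehicle for no effect and reference inhibitor for full effect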", "conditions": "purified FLuc, luminescence inhibition; series mostly up to 57.5 µM; activity change, negative = inhibition: at the top concentration", "summary_of_the_method": "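Biochemical qHTS of compounds, final roughly 60 µM downward over six points, against 10 nM purified firefly luciferase using Km concentrations of substrates (10 uM D-luciferin, 10 uM ATP) in Tris acetate pH 7.5 buffer; luminescence output.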", "units": {"activity change, negative = inhibition": "%"}}
{"smiles": "CCc1ccc(C2CC(=O)c3c([nH]c(C(=O)OCc4ccc(C)cc4)c3C)C2)cc1", "note": "(centres undefined)", "activity change, negative = inhibition": 0.719}
{"smiles": "O=C(/C=C\\c1cn(-c2ccccc2)nc1-c1cccs1)N1CCOCC1", "Potency": "7.57 µM (active)"}
{"smiles": "COc1ccc2c(Cl)c(C(=O)NCc3ccco3)sc2c1", "Potency": "10.7 µM (active)"}
{"smiles": "C=C1CCC(N(O)c2cc(C)on2)C(=C)CCC2C1CC2(C)C", "note": "(centres undefined)", "activity change, negative = inhibition": -0.208}
{"smiles": "Cc1cccc(OCCSc2nc3ccccc3n2CC(=O)N2CCCCC2)c1C", "activity change, negative = inhibition": -7.31}
{"smiles": "COc1cc(C(=O)Nc2ccc(-n3c(C)nc4ccccc4c3=O)cc2)cc(OC)c1OC", "activity change, negative = inhibition": -0.586}
{"smiles": "CCc1ccc(C2N3CC4([N+](=O)[O-])CN2CC([N+](=O)[O-])(C3)C4(C)C)cc1", "note": "(centres undefined)", "activity change, negative = inhibition": 11.6}
{"smiles": "Cc1ccc(NC(=O)c2oc3ccccc3c2C)c([N+](=O)[O-])c1", "activity change, negative = inhibition": -14}
{"smiles": "Nc1nonc1C(=O)NCCc1ccccc1", "activity change, negative = inhibition": -0.421}
{"smiles": "Cc1cccc(-c2noc(CCC(=O)NC3CCCC3)n2)c1", "activity change, negative = inhibition": -9.98}
{"smiles": "Cc1ccc(-c2nn(CCC(=O)Nc3ccc(Cl)c(Cl)c3)c(=O)c3ccccc23)cc1", "activity change, negative = inhibition": -11.4}
{"smiles": "Cn1c(CNC(=O)c2ccccc2F)nnc1SCc1ccc(F)cc1", "activity change, negative = inhibition": -0.364}
{"smiles": "Cc1c(NC(=O)C(=O)N/N=C/c2cccs2)c(=O)n(-c2ccccc2)n1C", "activity change, negative = inhibition": -7.6}
{"smiles": "Cc1nc2ccn(Cc3cccnc3)c(=O)c2cc1C(=O)N1CCN(c2ccccc2F)CC1", "activity change, negative = inhibition": -2.88}
{"smiles": "Cc1ccc(Nc2nc(-c3ccc(O)cc3O)cs2)nc1", "Potency": "2.39 µM (active)"}
{"smiles": "CCCC(=O)N1CCN(c2nc3c(OC)ccc(C)c3s2)CC1", "activity change, negative = inhibition": -13.8}
{"smiles": "CSc1nnc2ccc(-c3ccc(C)cc3)nn12", "activity change, negative = inhibition": -14.2}
{"smiles": "C=CCn1c(SCc2c(C)noc2C)nc2sc3c(c2c1=O)CCC(C)C3", "note": "(centres undefined)", "activity change, negative = inhibition": 5.75}
{"smiles": "COc1ccc(C(=O)NCCSc2ccccc2C)cc1", "Potency": "3.79 µM (active)"}
{"smiles": "CCC(C(=O)OCC(=O)Nc1ccc(C(=O)Nc2ccc(OC)cc2)cc1)c1ccccc1", "note": "(centres undefined)", "activity change, negative = inhibition": -15.7}
{"smiles": "CCOC(=O)c1c(NC(=O)CNC2CCCc3ccccc32)sc(C(N)=O)c1C", "note": "(centres undefined)", "activity change, negative = inhibition": -10.6}
{"smiles": "COc1cccc(NC(=O)CN(C)C(=O)/C=C/c2cn(-c3ccccc3)nc2-c2cccs2)c1", "activity change, negative = inhibition": -13.6}
{"smiles": "CC(C)CCN(C(=O)Nc1ccc(Cl)c(Cl)c1)C(C)c1cccs1", "note": "(centres undefined)", "activity change, negative = inhibition": 2.6}
{"smiles": "COc1ccc(NC(=O)NCc2ccc3c(c2)OCO3)c(OC)c1", "activity change, negative = inhibition": 6.28}
{"smiles": "CC(C)(CNC(=O)CNC(=O)C1CCCCC1)N1CCOCC1", "activity change, negative = inhibition": -0.324}
{"smiles": "COc1ccccc1C(=O)OCc1cc(=O)n2nc(-c3cccs3)sc2n1", "activity change, negative = inhibition": 4.29}
{"smiles": "Cc1ccc(C2(C)NC(=O)N(CC(=O)Nc3ccccc3C(=O)N3CCCCC3)C2=O)cc1", "note": "(centres undefined)", "activity change, negative = inhibition": 0.472}
{"smiles": "CCOc1ccc(NC(=O)c2c(NCc3cccc(OC)c3OC)sc3c2CCC3)cc1", "activity change, negative = inhibition": 2.55}
{"smiles": "O=C(CSc1nnc(C2CC2)n1Cc1ccccc1)Nc1cccnc1Cl", "activity change, negative = inhibition": -1.59}
{"smiles": "COc1ccc(NC(=O)CN2CCCN(Cc3ccccc3)S2(=O)=O)cc1", "activity change, negative = inhibition": -13.7}
{"smiles": "CCOc1ccccc1NC(=O)CN1CCCN(Cc2cccc(Cl)c2)S1(=O)=O", "activity change, negative = inhibition": -10.8}
{"smiles": "C/C(=N\\NC(=O)c1cc2c(s1)CCC(C)C2)c1cccnc1", "note": "(centres undefined)", "Potency": "16.9 µM (active)"}
{"smiles": "O=C(Nc1ccccc1)O/N=C1/CCCc2occc21", "Potency": "16.9 µM (active)"}
{"smiles": "CCc1nccn1S(=O)(=O)c1cc(Br)ccc1Br", "activity change, negative = inhibition": -10.3}
{"smiles": "CCOc1ccc(NC(=O)c2ccccc2NS(C)(=O)=O)cc1", "Potency": "10.7 µM (active)"}
{"smiles": "NS(=O)(=O)c1ccc2nc(NC(=O)C3=COCCO3)sc2c1", "Potency": "12 µM (active)"}
{"smiles": "CCc1noc(C)c1C(=O)Nc1nc2ccc(OC)cc2s1", "Potency": "5.36 µM (active)"}
{"smiles": "COc1cccc2cc(C(=O)N3CCN(C(=O)c4ccccc4)CC3)c(=O)oc12", "activity change, negative = inhibition": 1.94}
{"smiles": "Cc1ccc(-c2cnc(NCc3ccc(C(C)C)cc3)n2C)cc1", "activity change, negative = inhibition": -8.87}
{"smiles": "COc1cc(-c2nnc(NC(=O)C3=COCCO3)o2)cc(OC)c1OC", "activity change, negative = inhibition": 4.13}
{"smiles": "NC(=O)c1c(Nc2nc3c(F)cccc3s2)sc2c1CCCC2", "activity change, negative = inhibition": -11.7}
{"smiles": "O=c1c2ccccc2n(Cc2cccc(Cl)c2)c(=O)n1Cc1ccccc1", "activity change, negative = inhibition": -7.92}
{"smiles": "CC(C)(C)NS(=O)(=O)c1ccc(NC(=O)C2CCCO2)cc1", "note": "(centres undefined)", "activity change, negative = inhibition": -1.57}
{"smiles": "CC(=O)NC12CC3CC(C1)CC(C(=O)N1CCN(C(=O)c4ccco4)CC1)(C3)C2", "activity change, negative = inhibition": 7.4}
{"smiles": "CCCNC(=O)Nc1ccccc1C(=O)Nc1ccc(OC)cc1", "activity change, negative = inhibition": -14.9}
{"smiles": "Cc1cc(C(=O)N/N=C\\C(Br)=C\\c2ccccc2)c(C)o1", "Potency": "8.49 µM (active)"}
{"smiles": "O=C(O)c1ccc(/C=N/NC(=O)c2ccc(Br)cc2)cc1", "Potency": "15.1 µM (active)"}
{"smiles": "Cc1ccc2nc(C)cc(N/N=C/c3ccc(F)cc3)c2c1", "activity change, negative = inhibition": -1.41}
{"smiles": "CCN(Cc1ccccc1)C(=O)c1cn(-c2cccc(OC)c2)c(=O)c2ccccc12", "activity change, negative = inhibition": -12}
{"smiles": "COc1ccccc1CNC(=O)CS(=O)(=O)c1cccc2nsnc12", "activity change, negative = inhibition": 3.65}
{"smiles": "CSc1nnc(-c2ccc(C(F)(F)F)cn2)o1", "activity change, negative = inhibition": -12.7}
{"smiles": "CCOc1ccc(NC(=O)CN(Cc2ccccc2)S(=O)(=O)c2ccc(Cl)cc2)cc1", "activity change, negative = inhibition": -5.84}
{"smiles": "O=C(Cc1cccs1)Nc1nnc(SCc2ccc(F)cc2)s1", "activity change, negative = inhibition": -0.623}
{"smiles": "Nc1ccc(-c2sc(N)nc2-c2ccccc2)cc1", "activity change, negative = inhibition": -1.44}
{"smiles": "CCCOC(=O)C1=C(C)NC2=C(C(=O)C(C(=O)OC)C(C)C2)C1c1ccc(N(C)C)cc1", "note": "(centres undefined)", "activity change, negative = inhibition": 0.124}
{"smiles": "COc1ccc(CNC(=O)CSc2nc3ccccc3nc2Cc2ccccc2)cc1", "activity change, negative = inhibition": -6.86}
{"smiles": "O=C(NCc1cn2ccsc2n1)Nc1cccc(Cl)c1", "activity change, negative = inhibition": -16.5}
{"smiles": "CCCCn1c(N)c(N(CCC(C)C)C(=O)COC(=O)c2ccc(CC)cc2)c(=O)[nH]c1=O", "activity change, negative = inhibition": -0.0866}
{"smiles": "Brc1ccccc1C1N=C(c2ccccc2)NO1", "note": "(centres undefined)", "Potency": "19 µM (active)"}
{"smiles": "CCc1ccc(NC(=O)c2cc3c(=O)n(Cc4cccnc4)ccc3nc2C)cc1", "activity change, negative = inhibition": -5.95}
{"smiles": "CN(c1ccccc1)S(=O)(=O)c1ccc(Cl)c(C(=O)NCCc2c[nH]c3ccccc23)c1", "activity change, negative = inhibition": 1.57}
{"smiles": "CCn1cc(C(=O)NCCc2ccccc2)c(=O)c2cc(S(=O)(=O)N3CCCCCC3)ccc21", "activity change, negative = inhibition": -6.86}
{"smiles": "O=C(Nc1ccc(C2CC2(Cl)Cl)cc1)c1cccc([N+](=O)[O-])c1", "note": "(centres undefined)", "Potency": "12 µM (active)"}
{"smiles": "COc1ccc(-c2cc(C(=O)n3cnc4ccccc43)c3ccccc3n2)cc1", "Potency": "5.36 µM (active)"}
